For 25 sequences, binding signal results are on record in paper PMC11006913.

Common to all, as to experiment: PBM; 200 nM protein, PBS
Common to all, as to settings: dsDNA, one strand shown

Experiment [1] concerns the target ALX4 (Homo sapiens, UniProt Q9H161 200-286).
Experiment [2] has as its target ALX4 (Homo sapiens, UniProt Q9H161 200-286, Q225E).
Experiment [3] concerns the target ALX3 (Homo sapiens, UniProt O95076 139-225, N203Q).
Experiment [4] has as its target ALX3 (Homo sapiens, UniProt O95076 139-225).
Experiment [5] concerns the target ALX3 (Homo sapiens, UniProt O95076 139-225, L168Q).
In experiment [6] the target is ALX3 (Homo sapiens, UniProt O95076 139-225, L168V).
Experiment [7] addresses ALX3 (Homo sapiens, UniProt O95076 139-225, N203S).
Experiment [8] addresses MSX2 (Homo sapiens, UniProt P35548 130-214, R199I).
The target in experiment [9] is MSX2 (Homo sapiens, UniProt P35548 130-214).
In experiment [10] the target is PROP1 (Homo sapiens, UniProt O75360 56-141).
In experiment [11] the target is PROP1 (Homo sapiens, UniProt O75360 56-141, R99H).
The target of experiment [12] is PROP1 (Homo sapiens, UniProt O75360 56-141, F88S).
The target in experiment [13] is MSX2 (Homo sapiens, UniProt P35548 130-214, F161Y).
MSX2 (Homo sapiens, UniProt P35548 130-214, F161Y), sequence (P35548 130-214 F161Y): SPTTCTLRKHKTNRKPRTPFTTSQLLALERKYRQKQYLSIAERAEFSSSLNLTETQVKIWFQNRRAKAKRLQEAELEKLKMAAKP

ALX4 (Homo sapiens, UniProt Q9H161 200-286), sequence (Q9H161 200-286): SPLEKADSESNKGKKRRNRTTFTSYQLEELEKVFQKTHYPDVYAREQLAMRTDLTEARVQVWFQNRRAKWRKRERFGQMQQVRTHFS
ALX4 (Homo sapiens, UniProt Q9H161 200-286, Q225E), sequence (Q9H161 200-286 Q225E): as the sequence (Q9H161 200-286) above, with Q26E counted along it
ALX3 (Homo sapiens, UniProt O95076 139-225, N203Q), sequence (O95076 139-225 N203Q): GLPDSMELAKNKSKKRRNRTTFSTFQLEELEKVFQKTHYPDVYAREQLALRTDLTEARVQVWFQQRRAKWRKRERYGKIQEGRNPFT
ALX3 (Homo sapiens, UniProt O95076 139-225), sequence (O95076 139-225): as the sequence (O95076 139-225 N203Q) above, with Q65N counted along it
ALX3 (Homo sapiens, UniProt O95076 139-225, N203S), sequence (O95076 139-225 N203S): as the sequence (O95076 139-225 N203Q) above, with Q65S counted along it
ALX3 (Homo sapiens, UniProt O95076 139-225, L168V), sequence (O95076 139-225 L168V): as the sequence (O95076 139-225 N203Q) above, with L30V, Q65N counted along it
ALX3 (Homo sapiens, UniProt O95076 139-225, L168Q), sequence (O95076 139-225 L168Q): as the sequence (O95076 139-225 N203Q) above, with L30Q, Q65N counted along it
MSX2 (Homo sapiens, UniProt P35548 130-214, R199I), sequence (P35548 130-214 R199I): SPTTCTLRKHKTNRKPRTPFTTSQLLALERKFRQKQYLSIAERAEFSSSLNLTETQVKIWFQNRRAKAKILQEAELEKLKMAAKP
MSX2 (Homo sapiens, UniProt P35548 130-214), sequence (P35548 130-214): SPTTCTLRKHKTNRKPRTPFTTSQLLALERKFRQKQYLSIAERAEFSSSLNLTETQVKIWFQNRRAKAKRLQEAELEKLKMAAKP
PROP1 (Homo sapiens, UniProt O75360 56-141), sequence (O75360 56-141): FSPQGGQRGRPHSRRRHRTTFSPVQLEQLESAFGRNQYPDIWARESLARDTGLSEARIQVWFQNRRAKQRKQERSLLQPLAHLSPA
PROP1 (Homo sapiens, UniProt O75360 56-141, F88S), sequence (O75360 56-141 F88S): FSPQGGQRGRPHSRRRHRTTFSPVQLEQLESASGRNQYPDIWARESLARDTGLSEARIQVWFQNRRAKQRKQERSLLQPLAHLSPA
PROP1 (Homo sapiens, UniProt O75360 56-141, R99H), sequence (O75360 56-141 R99H): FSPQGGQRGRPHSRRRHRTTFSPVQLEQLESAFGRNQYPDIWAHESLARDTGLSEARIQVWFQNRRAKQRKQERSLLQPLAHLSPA

As for ATTGGTGA, the binding signal in [1] is 10.4 upbm affinity estimate (log intensity, higher = more binding, comparable within an allelic series); in experiment [2], 9.78 upbm affinity estimate (log intensity, higher = more binding, comparable within an allelic series).

For CCATCGGA, the binding signal in experiment [1] was 8.15 upbm affinity estimate (log intensity, higher = more binding, comparable within an allelic series); in experiment [2], 8.29 upbm affinity estimate (log intensity, higher = more binding, comparable within an allelic series).

In the case of AACGACAT, the binding signal in experiment [1] was 9.98 upbm affinity estimate (log intensity, higher = more binding, comparable within an allelic series); in experiment [2], 9.4 upbm affinity estimate (log intensity, higher = more binding, comparable within an allelic series).

CCCGACAG: the binding signal is 8.07 upbm affinity estimate (log intensity, higher = more binding, comparable within an allelic series) in experiment [1] and 8.17 upbm affinity estimate (log intensity, higher = more binding, comparable within an allelic series) in experiment [2].

For the sequence CTCCCTTC, the binding signal in [1] is 7.88 upbm affinity estimate (log intensity, higher = more binding, comparable within an allelic series); in experiment [2], 8.19 upbm affinity estimate (log intensity, higher = more binding, comparable within an allelic series).

As for CTATAATA, the binding signal was 11.6 upbm affinity estimate (log intensity, higher = more binding, comparable within an allelic series) in experiment [1] and 10.8 upbm affinity estimate (log intensity, higher = more binding, comparable within an allelic series) in [2].

With GAGAGGCA, the binding signal in [1] was 8.02 upbm affinity estimate (log intensity, higher = more binding, comparable within an allelic series); in [2] it was 8.16 upbm affinity estimate (log intensity, higher = more binding, comparable within an allelic series).

For the sequence AAGCCGGC, the binding signal is 7.99 upbm affinity estimate (log intensity, higher = more binding, comparable within an allelic series) in [1] and 8.26 upbm affinity estimate (log intensity, higher = more binding, comparable within an allelic series) in experiment [2].

Consider GCAGCTCC, for which the binding signal is 8.25 upbm affinity estimate (log intensity, higher = more binding, comparable within an allelic series) in experiment [1] and 8.26 upbm affinity estimate (log intensity, higher = more binding, comparable within an allelic series) in [2].

On to ATATGTAA, for which the binding signal was 10.2 upbm affinity estimate (log intensity, higher = more binding, comparable within an allelic series) in experiment [1] and 9.63 upbm affinity estimate (log intensity, higher = more binding, comparable within an allelic series) in experiment [2].

As to ACGCGGGA, the binding signal in experiment [1] was 8.23 upbm affinity estimate (log intensity, higher = more binding, comparable within an allelic series); in [2] it was 8.27 upbm affinity estimate (log intensity, higher = more binding, comparable within an allelic series).

As to GGGTGACC, the binding signal in experiment [1] was 8.07 upbm affinity estimate (log intensity, higher = more binding, comparable within an allelic series); in experiment [2], 8.31 upbm affinity estimate (log intensity, higher = more binding, comparable within an allelic series).

Take TAAATTTA: the binding signal is 12.2 upbm affinity estimate (log intensity, higher = more binding, comparable within an allelic series) in experiment [1] and 11 upbm affinity estimate (log intensity, higher = more binding, comparable within an allelic series) in experiment [2].

On to CCATTATC, for which the binding signal was 11.3 upbm affinity estimate (log intensity, higher = more binding, comparable within an allelic series) in [1] and 10.2 upbm affinity estimate (log intensity, higher = more binding, comparable within an allelic series) in experiment [2].

Regarding AATGGATA, the binding signal in experiment [1] is 10.2 upbm affinity estimate (log intensity, higher = more binding, comparable within an allelic series); in experiment [2] it was 9.39 upbm affinity estimate (log intensity, higher = more binding, comparable within an allelic series).

Consider AATTTTGA, for which the binding signal in experiment [1] is 11.1 upbm affinity estimate (log intensity, higher = more binding, comparable within an allelic series); in experiment [2], 10.2 upbm affinity estimate (log intensity, higher = more binding, comparable within an allelic series).

Turning to CGATATAA, the binding signal is 10.2 upbm affinity estimate (log intensity, higher = more binding, comparable within an allelic series) in experiment [1] and 9.67 upbm affinity estimate (log intensity, higher = more binding, comparable within an allelic series) in [2].

With GAATACAA, the binding signal in [1] is 9.67 upbm affinity estimate (log intensity, higher = more binding, comparable within an allelic series); in experiment [2], 9.34 upbm affinity estimate (log intensity, higher = more binding, comparable within an allelic series).

On to CTCCGGCC, for which the binding signal in experiment [1] was 8.03 upbm affinity estimate (log intensity, higher = more binding, comparable within an allelic series); in [2] it was 8.06 upbm affinity estimate (log intensity, higher = more binding, comparable within an allelic series).

Take CCCTTCCA: the binding signal is 8.25 upbm affinity estimate (log intensity, higher = more binding, comparable within an allelic series) in [1] and 8.35 upbm affinity estimate (log intensity, higher = more binding, comparable within an allelic series) in experiment [2].

As to CGACGCAG, the binding signal in experiment [1] was 7.86 upbm affinity estimate (log intensity, higher = more binding, comparable within an allelic series); in experiment [2], 7.87 upbm affinity estimate (log intensity, higher = more binding, comparable within an allelic series).

Regarding CGCCTTGA, the binding signal was 8.09 upbm affinity estimate (log intensity, higher = more binding, comparable within an allelic series) in experiment [1] and 8.15 upbm affinity estimate (log intensity, higher = more binding, comparable within an allelic series) in [2].

Consider GAGAGCGC, for which the binding signal in [1] is 7.97 upbm affinity estimate (log intensity, higher = more binding, comparable within an allelic series); in experiment [2] it was 8.13 upbm affinity estimate (log intensity, higher = more binding, comparable within an allelic series); in experiment [3] it was 7.72 upbm affinity estimate (log intensity, higher = more binding, comparable within an allelic series); in experiment [4], 7.6 upbm affinity estimate (log intensity, higher = more binding, comparable within an allelic series); in experiment [5], 7.75 upbm affinity estimate (log intensity, higher = more binding, comparable within an allelic series); in [6], 7.76 upbm affinity estimate (log intensity, higher = more binding, comparable within an allelic series). In addition, the binding signal in [7] is 7.72 upbm affinity estimate (log intensity, higher = more binding, comparable within an allelic series).

On to ACGGAGGC, for which the binding signal in experiment [1] was 8.04 upbm affinity estimate (log intensity, higher = more binding, comparable within an allelic series); in [2], 8.29 upbm affinity estimate (log intensity, higher = more binding, comparable within an allelic series); in experiment [8], 9.59 upbm affinity estimate (log intensity, higher = more binding, comparable within an allelic series); in experiment [3], 7.76 upbm affinity estimate (log intensity, higher = more binding, comparable within an allelic series); in experiment [9] it was 9.53 upbm affinity estimate (log intensity, higher = more binding, comparable within an allelic series); in [4], 7.71 upbm affinity estimate (log intensity, higher = more binding, comparable within an allelic series). For the same sequence, the binding signal was 6.67 upbm affinity estimate (log intensity, higher = more binding, comparable within an allelic series) in [10]; 6.65 upbm affinity estimate (log intensity, higher = more binding, comparable within an allelic series) in [11]; 7.84 upbm affinity estimate (log intensity, higher = more binding, comparable within an allelic series) in [5]; 7.82 upbm affinity estimate (log intensity, higher = more binding, comparable within an allelic series) in experiment [6]; 6.49 upbm affinity estimate (log intensity, higher = more binding, comparable within an allelic series) in experiment [12]; 9.52 upbm affinity estimate (log intensity, higher = more binding, comparable within an allelic series) in [13]. Moreover, the binding signal in experiment [7] was 7.76 upbm affinity estimate (log intensity, higher = more binding, comparable within an allelic series).

Turning to ATGATAAA, the binding signal in experiment [1] is 10.4 upbm affinity estimate (log intensity, higher = more binding, comparable within an allelic series); in [2] it was 9.81 upbm affinity estimate (log intensity, higher = more binding, comparable within an allelic series).
